In PubChem BioAssay AID463173 (ICCB-Longwood Screening Facility, Harvard Medical School, 2010) one finds survival data, which are given here for 90 compounds.

In all, about 52,000 compounds went through this assay and about 4,300 (8.3%) were called active. The sample as a whole holds a higher share of actives than the screen did. Values without a mark were called inactive. No stated cut-off is given here; in the data, active means survival mostly below about 52% (no sharp cut-off); inactive means mostly above about 56%.

This assay concerns DeltatarO mutant. Nature of the assay: growth inhibition of S. aureus wild type versus tarO mutant, primary screen, teichoic acid synthesis inhibitors, RN4220, OD600 (AID 463173). The following applies: OD600, 18 h, hits give low values, screened at 18.75 µg/mL (by protocol).
With `Cc1nc2ccc(S(=O)(=O)NC(C(=O)NCc3ccccc3Cl)C(C)C)cc2s1` (stereo not given), the survival was 102%.

As to `O=C(Nc1cccc(C(F)(F)F)c1)c1cccs1`, the survival is 95%.

Take `Cc1ccc2oc(-c3cc(NC(=O)Cc4ccccc4)ccc3Cl)nc2c1`: the survival is 52% (active).

As to `O=C(COc1ccccc1Cl)Nc1ccccc1OCc1cc(=O)n2ccccc2n1`, the survival is 92%.

For `CCOC(=O)CC(NC(=O)c1cc2cc(OC)ccc2oc1=O)c1ccc(OC)cc1` (stereo not given), the survival was 74%.

As to `COc1ccc(CC(=O)Nc2ccc(-c3nc4ccccc4s3)c(C)c2)cc1OC`, the survival was 37% (active).

`CCCCC1CCC(C(=O)N2CC(=O)Nc3ccc(C)cc3C2c2ccc(F)cc2)CC1` (stereo not given): the survival was 126%.

`CCOC(=O)c1c(NC(=O)c2cc(CC)on2)sc(C)c1C`: the survival was 144%.

With `O=C(NCc1ccccc1Br)c1ccc2c(c1)nc1n2CCOC1`, the survival was -1% (active).

Consider `COc1ccc(CNC(=O)c2cc3c(=O)n(Cc4cccs4)ccc3nc2C)cc1`, for which the survival is 37% (active).

On to `Cc1ccc(OCCn2nnc3sc4c(c3c2=O)CCC(C)C4)cc1` (stereo not given), for which the survival was 54%.

For `CCn1cc2nc(SCc3ccccc3)n(Cc3ccc(C)cc3)c(=O)c2n1`, the survival was 93%.

With `O=C1OC(Nc2ccccn2)c2ccccc21` (stereo not given), the survival was 42%.

As to `COc1ccccc1CNC(=O)C1CCCN(S(=O)(=O)c2ccc3c(c2)CCCN3C(C)=O)C1` (stereo not given), the survival was 52% (active).

For `Cc1ccc(CCNC(=O)c2ccc(CS(=O)(=O)Cc3ccc(Cl)cc3)o2)cc1`, the survival was 84%.

As for `COc1ccc(CCNC(=O)c2c(O)nc3ccccn3c2=O)cc1OC`, the survival was 54%.

On to `COc1ccc(CCCc2nnc(SCC(=O)Nc3ccc(OC)cc3)o2)cc1`, for which the survival is 65%.

For `CCOc1ccc(-c2nonc2NC(=O)c2ccco2)cc1`, the survival is 79%.

Turning to `Cc1ccc2c(c1)c1c3n2CCN(C(=O)c2ccc(C(F)(F)F)cc2)C3CCC1` (stereo not given), the survival is 44%.

For `Cc1ccc(CNC(=O)c2ccc3c(c2)N(Cc2cccc(Cl)c2)C(=O)CS3)cc1`, the survival is 40% (active).

With `COc1ccc(C(=O)Nc2ccc3nc(N4CCC(C)CC4)cc(C)c3c2)cc1`, the survival was 56%.

Consider `CCOC(=O)c1c(NC(=O)CCCOc2ccc(C(C)(C)C)cc2)sc2c1CCCC2`, for which the survival was 14% (active).

As to `COc1cccc(-n2c(=O)c3c(C)c(C)sc3n(CC(=O)NCCc3ccc(OC)c(OC)c3)c2=O)c1`, the survival was 94%.

`CCCn1c2ccccc2c2cnn(CC(=O)NCCc3ccc(OCC)cc3)c(=O)c21`: the survival was -5% (active).

For the compound `CCOC(=O)c1c(C)[nH]c(C)c1S(=O)(=O)NCC(=O)Nc1ccc(C)cc1C`, the survival is 72%.

Consider `O=C(CCCSc1nc(-c2ccco2)cc(C(F)(F)F)n1)Nn1cnnc1`, for which the survival is 72%.

In the case of `CCCCNC(=O)CSc1nc2nc(C)c(Cc3ccccc3C)c(C)n2n1`, the survival is 39% (active).

Turning to `CCSc1nn(CC(=O)Nc2cccc(CC)c2)c(N)c1S(=O)(=O)c1ccccc1`, the survival was 101%.

As to `Cc1ccc(NC(=O)CSc2nc3ccc(NC(=O)CCc4ccccc4)cc3s2)cc1`, the survival is 90%.

For the compound `COc1ccc(C(=O)Nc2c(C(=O)c3ccccc3)oc3ccccc23)cc1`, the survival was 72%.

`COc1ccc(CCN2C(=O)CN(C3CCCCCC3)C(=O)C2c2ccc(OC(C)C)c(OC)c2)cc1OC` (stereo not given): the survival is 89%.

In the case of `Cc1ccc(-n2nc(C(=O)Nc3cccc(C#N)c3)c3c4ccccc4n(C)c3c2=O)cc1`, the survival is 129%.

As for `COc1ccc(OC)c2sc(N3CCN(C(=O)c4ccco4)CC3)nc12`, the survival is 87%.

For the compound `COC(=O)c1cc2sc(Cl)cc2n1Cc1nc(-c2ccc(OC)cc2)oc1C`, the survival was 72%.

For `CC1=C(C(=O)N(C)C)C(c2ccccc2Cl)NC(=O)N1` (stereo not given), the survival was 76%.

With `CCC(NC(C)=O)c1ccccc1` (stereo not given), the survival was 71%.

For the compound `COc1cc(NC(=O)Cc2noc3ccccc23)cc(OC)c1OC`, the survival was 57%.

Regarding `CCc1cccc(CC)c1NC(=O)c1c(C)oc2ccc(O)c(CN3CCOCC3)c12`, the survival is 90%.

For `O=C(NCCCN1CCN(c2ccccc2F)CC1)c1ccc2nc(CCc3ccccc3)oc2c1`, the survival was 87%.

Regarding `CCc1ccc(NC(=O)C2CCN(c3nnc(-n4c(C)ccc4C)s3)CC2)cc1`, the survival is 79%.

Turning to `CC(=O)c1ccc(NC(=O)c2nc(-c3ccccc3)n(-c3ccccc3Cl)n2)cc1`, the survival was 64%.

For the compound `CCOc1ccc(-c2nc(Cn3c(=O)cc(-c4ccccc4)c4c(C)nn(C)c43)c(C)o2)cc1`, the survival is 128%.

As for `CCC(=O)N1CCc2cc(Br)cc(S(=O)(=O)N3CCCC(C(=O)Nc4ccc(OC)cc4OC)C3)c21` (stereo not given), the survival is 65%.

Consider `Cc1cc(N2CCCC2)nc(SCC(=O)c2ccccc2)n1`, for which the survival is 77%.

`COc1cc(NC(=O)CN2C(=O)C(c3ccc(C)cc3)=NC23CCCCCC3)cc(OC)c1`: the survival is 83%.

Turning to `CCOC(=O)c1ccc2ncc(C(=O)OCC)c(Nc3ccc(C)c(Br)c3)c2c1`, the survival was 39% (active).

`CCN(C(=O)CSc1nnc(Cn2nnc3ccccc32)o1)c1nc(-c2ccccc2)cs1`: the survival is 80%.

With `Cc1oc(-c2ccc(Cl)cc2)nc1CN1CCCC(C(=O)NCCc2ccccc2)C1` (stereo not given), the survival was 44% (active).

On to `Cc1ccc2c(=O)c(C(=O)c3ccc(F)cc3)cn(CC(=O)Nc3ccc4c(c3)OCCO4)c2n1`, for which the survival was 77%.

For `COc1ccc(CNC(=O)c2cc3c(=O)n(C)c4ccccc4c3n2C)c(OC)c1`, the survival is 50%.

As to `Cc1ccccc1-c1nnc(SCC(=O)N2CCCCC2)o1`, the survival is 64%.

`CCc1ccc(Nc2nc3ccccc3nc2NS(=O)(=O)c2ccccc2)cc1`: the survival was 28% (active).

On to `CCOc1ccc(OCC)c(NS(=O)(=O)c2c(C(=O)N3CCC(C)CC3)c(C)n(C)c2C)c1`, for which the survival was 8% (active).

Consider `Cc1cccc(CNC(=O)Cn2ccc3cc(S(=O)(=O)N4CCCCCC4)ccc32)c1`, for which the survival was -5% (active).

`COc1cccc(N2CCN(Cc3cc(=O)oc4cc(C)ccc34)CC2)c1`: the survival was 70%.

Turning to `O=C(Cn1c(=O)n(-c2cccc(Cl)c2)c(=O)c2sc3ccccc3c21)NC1CCCCC1`, the survival was 127%.

For the compound `CCOc1ccc(C(c2c(O)cc(C)n(Cc3ccco3)c2=O)N2CCN(c3ccccc3)CC2)cc1` (stereo not given), the survival was 75%.

Take `CCC(=O)NC1CCC(c2ccccc2)CC1` (stereo not given): the survival is 97%.

On to `O=C(c1cc2c(s1)-c1ccccc1OC2)N1CCN(c2ccc(F)cc2)CC1`, for which the survival is 59%.

In the case of `COC(=O)c1ccc(NC(=O)c2c(-c3ccccc3)c(-c3ccccc3)nn(C)c2=O)cc1`, the survival was 58%.

For `Cc1cccc(NC(=O)Cn2nnc(C(=O)Nc3ccccc3Br)c2N)c1C`, the survival is 8% (active).

As for `CCCCNC(=O)C1(NC(=O)Nc2ccccc2)CCCCC1`, the survival is 74%.

In the case of `CC1CCN(C(=O)Cn2c(=O)n(CCCCCC(=O)NCc3ccccc3Cl)c(=O)c3sccc32)CC1`, the survival was 69%.

On to `CC(C)Nc1nc(Cl)nc(NCCO)n1`, for which the survival is 110%.

Turning to `Cc1ccc(C)c(N2CCN(c3nc4ccccc4n4nnnc34)CC2)c1`, the survival was 92%.

As for `Cc1ccc(Cl)cc1NC(=O)c1oc2ccc(S(=O)(=O)N3CCCCC3)cc2c1C`, the survival was 74%.

For `CCc1ccccc1NC(=O)C1(C)Cc2ccccc2C(=O)O1` (stereo not given), the survival is 97%.

As to `COc1ccc2oc(=O)c(C(=O)NCCc3c(C)[nH]c4c(C)cccc34)cc2c1`, the survival is 47% (active).

On to `COc1cccc(Nc2cc(-c3ccccc3)nc(C)n2)c1`, for which the survival was 37% (active).

Take `CCN(c1ccccc1)c1nnc(NC(=O)Nc2cccc(Br)c2)s1`: the survival was 80%.

In the case of `Cc1ccc(CNC(=O)CCS(=O)(=O)c2cc3c4c(c2)CCN4C(=O)CC3)cc1`, the survival is 67%.

`Cc1cc(C)n(C(C)CC(=O)Nc2cccc(C(F)(F)F)c2)n1` (stereo not given): the survival was 73%.

As for `CCOC(=O)c1ccccc1NC(=O)c1cc2c(s1)-c1c(C)cccc1OC2`, the survival is 137%.

Turning to `CC1CCc2c(sc(NC(=O)COc3ccccc3C(C)(C)C)c2C#N)C1` (stereo not given), the survival is 67%.

Regarding `COc1ccc(-c2nc3ccc(NS(C)(=O)=O)cc3o2)cc1`, the survival is 77%.

`CC1(C)CC(=O)c2cc(-c3nc(-c4ccc(Cl)cc4)cs3)c(=O)n(-c3cccc(F)c3)c2C1`: the survival is 70%.

Regarding `COc1cc(C(CC(=O)NCCC(C)C)N2Cc3ccccc3C2=O)cc(OC)c1OC` (stereo not given), the survival is 94%.

Turning to `COc1cccc(OC)c1C(=O)Nc1ccc2c(c1)N(C(C)=O)CCC2`, the survival was 78%.

In the case of `CN1CCc2nc3sc(C(=O)Nc4c(F)cccc4F)c(N)c3cc2C1`, the survival was 153%.

For `COc1ccc(CN2C3CCCC2CC(NC(=O)NC2CCCCC2)C3)cc1` (stereo not given), the survival was 85%.

Turning to `Cc1nc(SCc2cc(=O)c3cccc(F)c3[nH]2)n[nH]1`, the survival was 94%.

With `CCN(CC)S(=O)(=O)c1ccc(OC)c(-n2cnnn2)c1`, the survival was 65%.

For the compound `Cc1ccccc1Cn1c2ccccc2c2cnn(CC(=O)NC3CCCCCC3)c(=O)c21`, the survival was 87%.

`Cc1ccc2c(c1)N(CC(=O)Nc1ccccc1C(F)(F)F)C(=O)c1cccnc1O2`: the survival was 100%.

For `Cc1nn(C(=O)c2cccc([N+](=O)[O-])c2C)c(C)c1S(=O)(=O)N1CCOCC1`, the survival was 76%.

As to `CCOc1ccccc1NC(=O)c1sc2nc3n(c(=O)c2c1C)CCCCC3`, the survival was 45%.

Turning to `Cc1cccc(N2CCN(C(=O)c3cccc(-n4c(C)nc5cccnc54)c3)CC2)c1C`, the survival is 104%.

Take `CCCCOC(=O)/C(C#N)=C/c1ccc(-c2ccc(Br)cc2)o1`: the survival was 68%.

Regarding `CC(=O)c1cccc(NC(=O)c2nc(-c3ccccc3)n(-c3cccc(Cl)c3)n2)c1`, the survival was 68%.

For the compound `O=C(c1ccc(F)cc1)N1CCC(c2nc3ccccc3o2)CC1`, the survival is 83%.
